# Reference: PubChem BioAssay AID504582 (Broad Institute, 2011)
# Out of some 340,000 compounds screened, about 2,300 (0.68%) were called active. Shown is part of a subset that was picked to be rich in actives. Values without a mark were called inactive. No stated cut-off is given here; in the data, active means growth rescue above about 28% (passing the limit was not always enough); inconclusive means no clear call, values can overlap the other calls.
# Experiment: rescue of yeast from PfHsp40 toxicity, primary screen, S. cerevisiae, ATP luminescence (AID 504582);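 further: yeast W303a lacking pdr1 and pdr3 grown in galactose medium; growth measured after three days at 30 °C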
# Conditions: S. cerevisiae expressing PfHsp40, growth rescue, at 12.5 µM, active compounds read high
row,SMILES,growth rescue
1,Cc1ccc2c(c1)N(CC(=O)NCCCN1CCCCC1)C(=O)c1cccnc1O2,-0.596%
2,CC(=O)c1ccc(S(=O)(=O)Nc2ccc(C(=O)NCC(c3ccccc3)N(C)C)cc2)cc1 (centres undefined),0.039%
3,CN1CCN(C(=O)N2c3ccccc3CCc3ccccc32)CC1,-1.45%
4,NS(=O)(=O)c1ccc(CCNC(=O)c2ccc(Cl)c(S(=O)(=O)N3CCCCCC3)c2)cc1,0.571%
5,Cc1c(C(=O)N(C)CCc2cnn(C)c2)oc2c(F)cccc12,6.8%
6,Cc1ccc(C(NC(=O)N2CCCC2)C(Cl)(Cl)Cl)cc1F (centres undefined),-0.492%
7,COc1ccc(N2CCN(C(=O)CNC(=O)c3ccc(Br)o3)CC2)cc1,0.176%
8,Cc1ccccc1NC(=O)C1CCCN(C(=O)NCc2ccccc2)C1 (centres undefined),-1.16%
9,C=CCc1ccc(OCC(O)CN2CCN(Cc3ccccc3)CC2)c(OC)c1 (centres undefined),-0.721%
10,S=C(NCCCc1ccccc1)Nc1ccc(Br)cc1,263% (active)
11,CCOC(=O)c1cnc(-n2nc(C)cc2C)nc1NNc1cc(C)nc(-c2ccccc2)n1,0.854%
12,O=C(COc1ccccc1[N+](=O)[O-])N/N=C/c1ccc[nH]1,-1%
13,CCOC(=O)c1ccc(N2C(=O)CC(N3CCN(C(=O)c4ccccc4)CC3)C2=O)cc1 (centres undefined),53.1% (active)
14,COc1cc(C#Cc2ccc3cc(CCCO)oc(=O)c3c2)cc(OC)c1,45.9% (active)
15,CCCCNc1c(-c2cccc(Sc3ccc(OC)cc3)c2)nc2ccccn12,310% (active)
16,CC(C)C[C@@H](COc1ccccc1)N1CCN(CC(C)C)CCC1=O,0.09%
17,Cc1onc(-c2ccccc2)c1C(=O)N=C(N)c1ccc(Cl)cc1,-1%
18,Cc1ccc(S(=O)(=O)NCC(=O)N(CC(=O)NC(C)(C)C)Cc2cccs2)cc1,-1.96%
19,NC(=O)C1CCN(C(=O)c2cn(-c3ccccc3)nc2-c2cccnc2)CC1,-1.23%
20,Cc1nn(Cc2ccc(Cl)cc2)c(Cl)c1/C=N/NC(=O)CNc1ccccc1F,-0.219%
21,OC(COc1ccc(F)cc1Cl)CN1CCc2ccccc2C1 (centres undefined),0.0845%
22,O=C(COC(=O)c1ccc(Br)o1)NC12CC3CC(CC(C3)C1)C2,4.21%
23,O=C(NN1C(=O)C2CCCCC2C1=O)c1ccco1 (centres undefined),-1.05%
24,Cc1ccc2[nH]c(=O)c(CN(CCCN(C)C)C(=O)Nc3cccc(Cl)c3)cc2c1,-0.771%

row,SMILES,growth rescue
1,CCCCNC(=O)CSc1nccn1Cc1ccccc1,0.912%
2,Oc1c(CN2CCCC2)cc(COCc2ccccc2)c2cccnc12,281% (active)
3,Nc1[nH]c(=S)nc2nc(-c3ccccc3)c(-c3ccccc3)nc12,38.7% (active)
4,O=C(CSC1CC(=O)N(CCc2ccccc2)C1=O)Nc1ccc(Cl)cc1 (centres undefined),0.11%
5,O=C(CN1C(=O)NC2(CCCC2)C1=O)Nc1ccc(F)c(F)c1F,-0.549%
6,CCCCC(C(=O)NC(C)(C)C)N(Cc1ccccc1)C(=O)c1snc(C(N)=O)c1N (centres undefined),59.5% (active)
7,COCCNc1nc(-n2nc(C)cc2C)nc2sc3c(c12)CCCC3,111% (active)
8,O=C(CCc1nc2sc3c(c2c(=O)[nH]1)CCCC3)NCC(=O)Nc1ccccc1Br,-1.97%
9,CCCC1CCC(=NNC(=S)NCCc2ccccc2)CC1 (centres undefined),1.29%
10,COc1ccc(C(=O)CN2C(=O)NC(C)(c3ccc(C)cc3)C2=O)cc1OC (centres undefined),0.439%
11,CCOc1ccc(NC(=O)C2CCN(C(=O)N3CCOc4ccccc43)CC2)cc1,2.49%
12,C/C(=N\NC(=O)c1ccc(NS(=O)(=O)c2cccs2)cc1)c1ccc2ccccc2c1,-0.368%
13,O=c1[nH]c2cccnc2n(CCNc2ncc(C(F)(F)F)cc2Cl)c1=O,-1.76%
14,COc1ccc(CS(=O)/C(Cl)=C(/Cl)C(=O)Nc2ccc(OC)nc2)cc1 (centres undefined),81.6% (active)
15,COc1ccc(N)c(C)c1,-0.552%
16,COc1cccc(C2c3[nH]c4ccccc4c3CCN2Cc2cccc(C)n2)c1 (centres undefined),1.72%
17,COc1ccc(CNC(=O)COC(=O)c2sccc2C)cc1OC,-0.071%
18,CC1(C)C2CCC1(C)C(OC(=O)CCn1ccnc1)C2 (centres undefined),-1.93%
19,COc1ccc(-c2cc(=O)oc3cc(OC(C)C(=O)Nc4ccc(CN5CCOCC5)cc4)ccc23)cc1 (centres undefined),0.401%
20,O=C(CCc1ccccc1)NNC(=O)COc1ccc(Cl)cc1,-0.417%
21,COc1ccc(N(C)S(=O)(=O)c2ccc3c(c2)CC(C)N3C(=O)C2CC2)c(OC)c1 (centres undefined),2.19%
22,O=S(=O)(NC1CCCCC1N1CCCCC1)c1ccc(Cl)cc1 (centres undefined),1.55%
23,O=S(=O)(NC1CC1)c1ccc(Cl)cc1,-0.92%
24,O=C(OCCN=C1NS(=O)(=O)c2ccccc21)c1cccc([N+](=O)[O-])c1,0.884%

row,SMILES,growth rescue
1,O=C1C2N=NN(CC(=O)N3N=C(c4cccc5ccccc45)CC3c3ccccc3)C2C(=O)N1c1ccccc1 (centres undefined),-1.21%
2,COC(=O)CN1C(=O)[C@H]2[C@@H](C3CC3)N3C(=O)CN(Cc4ccc(-c5ccccc5)cc4)C(=O)[C@@]3(Cc3ccccc3)[C@H]2C1=O,-1.17%
3,CCC1CCCCN1C(=O)CSc1nc2c(c(=O)n(C)c(=O)n2C)n1C (centres undefined),17.3%
4,Nc1ccccc1SC(C[N+](=O)[O-])c1ccccc1 (centres undefined),33.7% (active)
5,COc1ccc(C(=O)C2CCCN(C(=O)c3cc4nc(C)cc(C)n4n3)C2)cc1F (centres undefined),-1.21%
6,COc1ccccc1C1CCN(C(=S)Nc2ccc(Br)cc2)CC1,41.2% (active)
7,NC(=O)NC(=O)CSc1nc2cc([N+](=O)[O-])ccc2n1-c1cccc(C(F)(F)F)c1,0.555%
8,O=C(CSc1ccc(-c2ccccn2)nn1)Nc1ccccc1,379% (active)
9,COc1ccc2sc(-c3ccc(S(C)(=O)=O)cc3)c(C#Cc3cncn3C)c2c1,-1.56%
10,COc1ccc(N2C(=O)/C(=C\c3ccco3)N=C2SCC(N)=O)cc1Cl,-0.407%
11,O=C(NCCCN1CCOCC1)c1cc(-c2ccc(Cl)cc2)on1,0.597%
12,Cc1nc2ccccn2c1C(=O)NN=C1CCN(C)CC1,-0.557%
13,O=C(NCCCCO)C(F)(F)C(F)(F)C(F)(F)C(=O)NCCCCO,-1.94%
14,Cc1cc(Nc2cccc(C)c2C)n2ncnc2n1,-0.558%
15,CN(C(=O)c1ccc(NC(=O)Cc2cccc(NC(=O)C3CCN(C(=O)c4ccccc4)CC3)c2)cc1)C1CC1,-0.0305%
16,CCCCCCCCCCCCn1ccc(=N)cc1,174% (active)
17,O=C(Nc1nnc(-c2ccc(Cl)cc2)o1)c1ccccc1Br,92.7% (active)
18,CC/C(=N\NC(=O)c1ccccc1O)c1c(O)n(Cc2ccccc2)c(=O)[nH]c1=O,44.8% (active)
19,Cc1ccc(-c2nn(C(C)(C)C)c3ncnc(N)c23)cc1,263% (active)
20,COc1cc(NC(=O)COc2ccccc2Cl)ccc1NC(=O)C(C)C,1.17%
21,COc1ccc(CCNC(=O)COC(=O)c2cnc(Cl)c(Cl)c2)cc1,-2.56%
22,CCOC(=O)Cc1csc(SCC(=O)Nc2ccc(C)cc2F)n1,0.85%
23,CC(=O)NNc1cc(=O)c2c(=O)n(C)c(=O)n(C)c2[nH]1,-1.81%
24,CN(Cc1ccc(F)cc1)C(=O)CN1C(=O)c2ccccc2S1(=O)=O,-1.04%

row,SMILES,growth rescue
1,O=C(NNC(=S)NC(=O)c1cn(-c2ccccc2)nc1-c1ccccc1)c1ccncc1,117% (active)
2,Cc1onc(-c2ccccc2)c1C(=O)NNC(=S)NC(=O)c1ccc(F)cc1,45.5% (active)
3,O=C1c2ccccc2C(=O)N1CCC#Cc1ccc2cc(C3(O)CCCCC3)oc(=O)c2c1,0.213%
4,CC(C)(CNC(=O)c1ccc(Cl)c(S(=O)(=O)N2CCc3ccccc3C2)c1)N1CCOCC1,-1.18%
5,COC(=O)[C@@H]1C[C@@]2(O)[C@H](O)[C@H](O)[C@H](O)C[C@H]2N1Cc1ccc(C)s1,-1.59%
6,Cc1ccc(NC(=O)COc2ccc(/C=N\NC(=O)c3cccnc3)cc2)cc1C,-0.012%
7,COc1ccc(CCNc2nc(C)cc(C)n2)cc1OC,0.933%
8,CC(C)(C)CC(C)(C)NCC(O)COCCOc1ccc(Br)cc1 (centres undefined),0.077%
9,COc1ccc2[nH]c(C(=O)N3CCN(C)CC3)c(C)c2c1,-0.899%
10,COc1ccc(CCNC(=O)COc2ccc3c(c2)OCO3)cc1,-0.845%
11,COc1cc(C(=O)OCC(=O)NC23CC4CC(CC(C4)C2)C3)cc(OC)c1OC,0.746%
12,CCNC(=O)N1CCCC(C(=O)c2ccc(-c3ccccc3)cc2)C1 (centres undefined),173% (active)
13,Cc1c(C(=O)Nc2ccccn2)oc2ccc(Br)cc12,-0.794%
14,Cc1ccc(C(=O)OC2CCCN(C)C2)cc1 (centres undefined),-1.37%
15,O=C(NN=Cc1ccccc1O)NN=Cc1ccccc1O,-0.914%
16,N#Cc1c(C(F)(F)F)cc(-c2cccs2)nc1N1CCCCC1,-0.0675%
17,O=C(Nc1ccc2ccccc2c1[N+](=O)[O-])c1ccccc1,0.461%
18,CCCCNC(=O)N(O)C1N(/N=C/c2ccc(N(C)C)cc2)C(=S)SC1(C)C (centres undefined),-1.02%
19,O=C(N/N=C/c1ccc(Cl)c(Cl)c1)c1ccc2nc[nH]c2c1,0.517%
20,COC(=O)c1c(C)c(C)nc(N)c1C#N,0.0365%
21,COC(=O)c1nc(NC(=O)c2ccc(C(C)(C)C)cc2)n[nH]1,0.045%
22,CC(NC(=O)c1ccco1)C(=O)Nc1nc(-c2ccccn2)cs1 (centres undefined),-0.236%
